Screens from PubChem.
Shown are actives, neighbours in structure and some others; about 1.5% of the full set was active somewhere.
CCHF vOTU inh-1 = blocks the CCHF virus ovarian tumor domain protease; inhibition, % at 11.5 µM; CCHFV vOTU protease, Pep-AMC fluorescence; 0.55% of 370,000 active; note: 0% = vehicle wells with enzyme and 100% = no enzyme wells
VHR inh abs = inhibitors of human VHR1 phosphatase (DUSP3); recombinant VHR phosphatase, pNPP absorbance; inhibition, % at 13.3 µM; 0.52% of 290,000 active; in the data active = inhibition above about 50%
RecA intein inh = blocks M. tuberculosis RecA intein splicing; P9WHJ3; inhibition, % (concentration not given with the values); cell-free RecA intein splicing, fluorescence; 0.75% of 290,000 active; AID 2221; in the data active = inhibition above about 30%;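 note: 0% = vehicle wells and 100% = reference inhibitor control wells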
Target sequence (P9WHJ3 whole entry, looked up): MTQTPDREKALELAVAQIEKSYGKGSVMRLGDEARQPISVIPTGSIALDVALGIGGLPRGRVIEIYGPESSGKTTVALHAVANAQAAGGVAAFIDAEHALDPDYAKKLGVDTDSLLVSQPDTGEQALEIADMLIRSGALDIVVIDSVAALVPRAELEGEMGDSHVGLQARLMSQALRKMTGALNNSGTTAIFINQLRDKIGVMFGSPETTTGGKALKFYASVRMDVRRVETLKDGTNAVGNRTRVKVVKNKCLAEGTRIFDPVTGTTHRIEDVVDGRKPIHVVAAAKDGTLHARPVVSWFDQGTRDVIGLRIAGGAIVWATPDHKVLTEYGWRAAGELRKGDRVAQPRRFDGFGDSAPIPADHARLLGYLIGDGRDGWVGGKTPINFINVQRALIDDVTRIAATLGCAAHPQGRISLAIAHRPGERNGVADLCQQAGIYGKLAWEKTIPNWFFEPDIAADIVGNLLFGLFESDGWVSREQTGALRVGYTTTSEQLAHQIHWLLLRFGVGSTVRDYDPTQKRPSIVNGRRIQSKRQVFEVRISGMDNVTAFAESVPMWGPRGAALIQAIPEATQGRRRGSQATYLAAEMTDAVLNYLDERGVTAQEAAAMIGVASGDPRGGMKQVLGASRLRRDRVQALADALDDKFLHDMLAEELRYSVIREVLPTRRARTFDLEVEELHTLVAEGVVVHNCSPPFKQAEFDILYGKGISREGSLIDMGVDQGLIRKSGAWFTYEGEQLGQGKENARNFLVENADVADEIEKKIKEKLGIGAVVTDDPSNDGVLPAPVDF
3CLpro inhibitor = SARS-CoV 3CLpro protease inhibition; P0C6X7; recombinant SARS-CoV 3CLpro, quenched FRET peptide cleavage; inhibition, % at 6 µM; 0.14% of 290,000 active; in the data active = inhibition above about 12%
CCHF vOTU inh-2 = confirmation of CCHF virus vOTU protease inhibitors; shares compounds with CCHF vOTU inh-1; Recombinant CCHFV vOTU, Pep-AMC fluorescence; inhibition, % at 11.5 µM; 17% of 1,900 active
* hit, by the source's call; x = no result shown. Cut-off read from the data, not from the text of the source, unless noted: active = inhibition above about 30%; inactive = the rest.

SMILES | CCHF vOTU inh-1 | VHR inh abs | RecA intein inh | 3CLpro inhibitor | CCHF vOTU inh-2
Cc1noc(C)c1C(=O)OCC(=O)Nc1ccc(N2CCOCC2)cc1 | 31.7* | x | x | x | -11.5
CCC1=C/C(=C/c2sc3ccccc3[n+]2CC)CC(C)(C)C1 | 11.2 | -1.0 | 10.6 | 0.6 | x
COc1ccc(S(=O)(=O)NCC(=O)O)cc1C(=O)NC1CCCCC1 | 7.9 | 2.6 | -2.5 | 5.6 | x
CCCCOc1ccc(C(=O)N/C(=C/C=C/c2ccccc2)C(=O)O)cc1 | 29.3 | -12.3 | -60.7 | 3.9 | x
CCOc1ccc(NC(=O)c2ccc3c(c2)OCCO3)cc1S(=O)(=O)N(CC)CC | 32.3* | x | x | x | -16.2
O=c1cc(O)c2ccc(O)cc2o1 | -2.7 | 16.5 | -5.5 | 11.6 | x
Cc1nc2c(o1)C(=O)c1ccccc1C2=Nc1ccccc1 | 41.5* | x | x | x | 53.1*
CC(=O)c1ccc(Nc2cnn(C34CC5CC(CC(CC(=O)O)(C5)C3)C4)c(=O)c2Cl)cc1 | 20.4 | 3.9 | -1.3 | -1.2 | x
O=C1C(Cl)=C(NC(=O)c2ccccc2)C(=O)C(Cl)=C1NC(=O)c1ccccc1 | 96.9* | 30.3 | 22.9 | -4.1 | -7.8
CC(C)(C)N(Cc1nc(-c2ccccc2)no1)C(=O)c1ccc2c(c1)OCO2 | 29.8* | 30.5 | 8.6 | 3.9 | -8.7
CCn1c(SCC(=O)N/N=C/c2ccccc2OCC(=O)O)nnc1-c1ccc(C)cc1 | -13.9 | 0.0 | -1.2 | -2.0 | x
Cc1ccc(-n2c(C)cc(/C=C3\NC(=O)NC3=O)c2C)c(C)c1 | 32.8* | -17.0 | -0.3 | 3.5 | -2.2
CC(C)C[C@@H](COCc1cccc(C(F)(F)F)c1)N1CCN(C(=O)c2ccc(C(F)(F)F)cc2)CCC1=O | 38.5* | x | x | x | 16.2
O=C(CCNC(=O)c1ccccc1Cl)Nc1ccc2c(c1)OCO2 | 11.2 | 30.9 | -1.6 | -2.1 | x
CC1CCCC(NC(=O)COC(=O)c2ccc([N+](=O)[O-])s2)C1C (stereo not given) | 66.2* | x | x | x | 61.3*
COC(=O)[C@]12C[C@H](CC(=O)NCc3cccc(C(F)(F)F)c3)C(=O)N(Cc3ccc(Cl)cc3Cl)C1=C[C@H](C1CCCC1)O[C@@H]2C | 31.6* | x | x | x | 11.3
CC(C)(C)c1ccc(Cn2nnc3c(=O)[nH]c(C4CCCN(C(=O)Cc5cccs5)C4)nc32)cc1 (stereo not given) | 31.1* | 23.5 | 8.6 | 4.9 | 4.2
COCC(=O)N1CCC2CC1c1c(-c3ccc(C(F)(F)F)cc3)cccc12 (stereo not given) | 22.0 | x | x | x | x
CC(=O)[C@@H]1[C@@H]2C(=O)N(c3ccc(F)c(Cl)c3)C(=O)[C@@H]2C2c3ccccc3C=CN21 (stereo not given in full) | 95.4* | 35.8 | 1.8 | 1.0 | 75.1*
O=C(NC1CCCCC1)OC[C@@H]1CSCCS(=O)(=O)N1 | -4.0 | x | x | x | x
COc1ccc(CNC(=O)c2ccc(CS(=O)(=O)c3ccc(Br)cc3)o2)cc1 | -10.0 | 33.1 | 1.0 | -3.5 | x
Cc1ccc(NC(=S)NC(=O)C2CCC2)cc1C | 1.9 | 48.5 | 4.7 | 6.8 | x
CCCCCCCCN1C(=O)[C@@H](CC(=O)N2CCN(C(=O)C3CC3)CC2)C[C@@]2(C(=O)OC)C1=C[C@H](C1CCCC1)O[C@@H]2C | 33.0* | x | x | x | 17.9
CCOC(=O)C1=CN(Cc2ccco2)S(=O)(=O)N(C)C1c1ccc(F)c(Cl)c1 (stereo not given) | 5.2 | x | x | x | x
O=C1c2ccccc2C(=O)c2cc(N3CCCCC3)ccc21 | -9.1 | x | x | x | x
SMILES | CCHF vOTU inh-1 | VHR inh abs | RecA intein inh | 3CLpro inhibitor | CCHF vOTU inh-2
O=C(c1ccc(C(F)(F)F)cc1)N1CCC(=O)N([C@H](COCc2ccc(Cl)cc2)Cc2ccccc2)CC1 | 32.0* | x | x | x | 6.8
c1ccc(-c2nnnc3ccccc23)cc1 | 2.6 | -1.5 | 8.7 | -4.2 | x
C=C(C)CN1C(=O)C2(OCCO2)c2cc(Br)ccc21 | -11.1 | x | 1.5 | x | x
COC(=O)c1ccc(OC(=O)c2cccs2)cc1 | 11.6 | 16.0 | 26.0 | -2.6 | x
COC(=O)C1=C(C)N(Cc2ccc(C(F)(F)F)cc2)C(=NCc2cccc(C(F)(F)F)c2)NC1c1ccccc1C(F)(F)F (stereo not given) | 7.2 | x | x | x | x
Cc1cc(C)c(NC(=O)CNC(=O)COC(=O)C2CCN(c3ccc(C(F)(F)F)cn3)CC2)c(C)c1 | 33.9* | 2.5 | 1.4 | 1.3 | 1.6
Cc1cc(C)c(S(=O)(=O)Nc2nnc(CC(C)C)s2)c(C)c1 | 30.0* | 6.5 | 1.7 | 5.5 | -16.9
O=C1C(Cc2ccccc2)Nc2ncnc(N3CCN(c4ccccc4)CC3)c2N1Cc1ccccc1 (stereo not given) | 6.3 | x | 6.7 | x | x
COc1ccc(C)cc1S(=O)(=O)N(C)CC(=O)Nc1ccc2c(c1)OCO2 | 30.4* | 1.2 | 4.2 | -6.0 | 0.2
Cc1ccc(S(=O)(=O)N(Cc2cc3cc4c(cc3[nH]c2=O)OCCO4)CC2CCCO2)cc1 (stereo not given) | 37.8* | 37.9 | 1.5 | -3.4 | -27.3
CC1(c2ccc3ccccc3c2)NC(=O)N(CC(=O)NCc2cccs2)C1=O (stereo not given) | 5.8 | -6.9 | 1.3 | 4.9 | x
O=C(Nc1ccccn1)c1c(O)c2cccc3c2n(c1=O)CCC3 | -4.3 | 20.8 | 0.0 | 5.7 | x
Cc1ccc2c(c1)c1c(n2CC(O)CNC(C)(C)C)CCCC1 (stereo not given) | 56.9* | 0.4 | x | -2.1 | -13.7
N#CCC[C@H]1CC[C@]2(CCCN(C(=O)C3CCCCC3)C2)O1 | 0.8 | x | x | x | x
O=C1C(=Cc2cn(-c3ccccc3)nc2-c2ccc(OCc3ccc(Cl)cc3)cc2)SC(=S)N1CCS(=O)(=O)O | 34.3* | x | x | x | 24.6
CN(C)S(=O)(=O)c1ccc(Cl)c(NC(=O)CNC2(C)CCS(=O)(=O)C2)c1 (stereo not given) | 14.6 | x | x | x | x
O=C1C(=O)c2cccnc2-c2ncccc21 | 111.1* | x | x | x | 85.8*
COc1cc(/C=N/N=C2/NC(=O)C(CC(=O)O)S2)ccc1OCc1ccc(Cl)cc1 (stereo not given) | 34.1* | 16.4 | -1.2 | 9.8 | 17.5
